Compound activity from PubChem.
Nrf2 activator = Nrf2 pathway activation | 410,000 tested, 0.31% active | AREc32 ARE-luciferase reporter (MCF7-derived line), luminescence, 24 h | Potency, µM (titrated, usually from 46.1 µM), for the others: at the highest dose activation, hits mostly activators; note: potency is the fitted concentration of half-maximal effect; % of control where 0% means no effect; nearly all actives have a fitted effect of over 65% in size
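Reporter line AREc32 (ARE-Fluc), seeded overnight in OPTI-MEM with 5% FBS; compound pin-transferred, 24 hr at 37 deg C, 5% CO2; luminescent read-out.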
p53 reactivator = mutant p53 re-activation in reporter cells | H1299 p53-A138V BP100-luciferase reporter, luminescence, 24 h | Potency, µM (series often up to 92.2 µM), without a hit: at the top dose activity change, positive = activation, usual class: activators | 320,000 tested, 0.063% active | AID 504706; note: potency is the fitted concentration of half-maximal effect; % of control where 0% means no effect; nearly all actives have a fitted effect of over 45% in size
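H1299 (p53-null), stable ts p53-A138V + BP100-Luc; 1000 cells/well, Opti-MEM/10% FBS; cpd 4 pt, 1:5; 24 h, 37 deg C, 5% CO2; detection reagent 10 min RT; luminescence.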
IL2 activator = activates IL-2 in a cell-based reporter assay; IL-2 activation reporter assay, cell-based qHTS; stimulated with anti-CD3/CD4/CD28 beads; in transgenic mouse T cells; activation, % (series mostly up to about 46 µM); 360,000 tested, 0.065% active; in the data active = activation above about 50%; inconclusive = mostly about 30% to 49%; note: 0% is about no effect
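Readout: EGFP and DsRed signals by fluorescent plate cytometry. Unstimulated transgenic mouse T cells received compound 60 min before antibody-bead stimulation, then incubated 18 h at 37 degrees C.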
BRCA1 expr up = increases BRCA1 expression | MCF7-BRCA1-FFLuc reporter, luminescence, 48 h; response scale: scaled: vehicle 0%, 10 µM genistein 100% | Potency, µM (top dose mostly 46.1 µM), inactives show top-dose activation, actives largely listed as activators | 380,000 tested, 1.1% active; note: potency is the fitted concentration of half-maximal effect; nearly all actives have a fitted effect of over 80% in size
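48 h compound treatment of MCF7-BRCA1-FFLuc cells (phenol-red free MEM, 37 °C), then 15 min with luciferase substrate and luminescence imaging.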
A549 viability = counter-screen for Nrf2 inhibitors: cytotoxicity in A549 cells. A549 ARE-Fluc cells, CellTiter-Fluor viability, 18-24 h. Potency, µM (doses to about 46 µM), inactives show at the highest dose activity change, negative = cytotoxicity, usual class: inhibitors. 390,000 tested, 0.16% active. AID 504648; note: potency is the fitted concentration of half-maximal effect; % is set by controls: 0 for no effect and ±100 for the full control effect
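A549 ARE_Fluc cells in 5% FBS OPTI-MEM were exposed to compounds in concentration-response for 18-24 h at 37 deg C. Viability was read by CellTiter-Fluor fluorescence (Ex 405/Em 525) after 30 min, before the luciferase read.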
Nrf2 inh = Nrf2 pathway inhibition; 360,000 tested, 2.1% active; AID 504444; Potency, µM (titrated, usually from 46 µM), inactives show at the top dose activity change, negative = inhibition, hits mostly inhibitors; A549 ARE-Fluc reporter, luciferase luminescence, 18-24 h; note: potency is the fitted concentration of half-maximal effect; % is set by controls: 0 for no effect and ±100 for the full control effect; nearly all actives have a fitted effect of over 60% in size
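Two sequential reads on A549 ARE_Fluc cells exposed to compound for 18-24 h: a CellTiter-Fluor fluorescence read for viability, then a luciferase luminescence read for Nrf2/ARE activity.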
Starred values were filed as active, the others as inactive; ? = inconclusive; . = not tested or not shown; [ ] = dose if it differs, or a comment. Most compounds without a hit are left out; they make up all but 3.2% or so of the library. Unless noted, calls come from the whole dose curve; as a rule, active = well fitted curve in the direction sought with a large enough effect; inconclusive = small, poorly fitted or top-dose-only effect, or another doubt; inactive = no such curve, though single readings can be large; an effect the other way counts as inactive or inconclusive.

SMILES	Nrf2 activator	p53 reactivator	IL2 activator	BRCA1 expr up	A549 viability	Nrf2 inh
O=C(CCCn1c(=O)c2ccccc2n(Cc2cccc(Cl)c2)c1=O)NCCc1ccc(Cl)cc1	0%	.	.	.	-1%	-18%
CCCn1c(=O)c2sccc2n2c(CCCC(=O)Nc3ccc(C)c(F)c3)nnc12	-1%	.	.	.	0%	-29%
COc1ccccc1/C=C/C(=O)c1c2c(c(C)[nH]c1=O)CCCC2	18%	-3%	-4	-85%	?	16µM*
COc1cccc(NC(=O)Cn2c(=O)n(CCCCC(=O)NCCc3ccccc3)c(=O)c3ccccc32)c1	0%	.	.	-14%	-2%	-8%
COc1ccc(-n2nc(C(=O)NCC(=O)Nc3cccc(Cl)c3)c3ccccc3c2=O)cc1OC	0%	3%	0	-17%	-18%	15µM*
Cn1c(SCC(=O)c2ccccc2)nnc1-c1ccncc1	0%	5%	-2	22%	0%	-3%
O=C(c1cccs1)N1CCN(Cc2ccccc2)CC1	-1%	2%	-2	29%	1%	1%
C(/C=C/c1ccccn1)=C\c1ccccc1	13µM*	.	0	?	-8%	?
Cc1ccc(Cl)cc1NS(=O)(=O)c1cc2c(cc1Cl)CCC(=O)N2	.	.	.	.	10%	-25%
CN(C)CCN(CC1CCCN(Cc2ccccc2F)C1)C(=O)c1ccc(F)cc1 (centres undefined)	0%	20µM*	-1	-7%	?	-5%
Cc1c(C(=O)O)c(O)cc2c1C(=O)c1c(O)c([C@@H]3O[C@H](CO)[C@@H](O)[C@H](O)[C@H]3O)c(O)c(O)c1C2=O	0%	-9%	-1	-30%	21µM*	?
COc1ccc(Nc2nc(-c3cccnc3)cs2)c(OC)c1	4%	6%	0	11µM*	2%	6%
COc1cc(SC)ccc1C(=O)NCCOc1ccc(F)cc1	1%	?	0	10µM*	-2%	8%
Cc1nc(SCC(=O)Nc2ccc(F)cc2)c(C#N)c(C)c1CC(=O)c1ccc(Br)cc1	0%	-1%	0	-51%	12µM*	13µM*
CCCC(=O)C1=C(c2ccc(C)cc2)N(C(=O)CCC)n2cnnc2S1	0%	.	.	.	-2%	.
Cc1ccc2c(c1)-c1onc(C(=O)N(C)c3cccc(C(F)(F)F)c3)c1CO2	-1%	.	.	7%	1%	-4%
Cn1/c(=N/NC(=O)c2ccccc2Br)sc2ccccc21	2%	4%	0	10µM*	-8%	?
C=CCn1cc(C(=O)NCc2ccco2)c(=O)c2cc(S(=O)(=O)N3CCCCCC3)ccc21	0%	-14%	-2	-2%[1.84 µM]	-19%	12µM*
Clc1nc(Nc2ccccc2)nc(Nc2ccccc2)n1	?	?	-5	-23%	6%	15%
COc1cc2sc3cc(NCCCN4CCOCC4)ccc3c(=O)c2cc1OC	18%	20%	0	?	4%	4%
CC1CCCCN1C(=O)COC(=O)c1cc(Cl)c2c(c1)OCO2 (centres undefined)	0%	18%	-4	11µM*	2%	?
CCOC(=O)C1=C(C)C(c2cccc(Oc3ccccc3)c2)NC(=S)N1 (centres undefined)	5%	-6%	-1	-52%	3%	?
Cn1c(SCC(=O)c2ccccc2)nnc1-c1ccccn1	0%	10%	0	11µM*	-1%	?
Cc1cc(C)c(S(=O)(=O)n2cnc(C)c2)c(C)c1	-1%	.	.	.	-2%	?
CCOC(=O)c1c(C)c(-c2ccccc2)n(CC(=O)Nc2cccc(F)c2)c1C	1%	.	.	0%	-6%	-21%
CCOC(=O)c1ccc(NC(=O)CN2C(=O)COc3ccc(Cl)cc32)cc1	0%	.	.	2%	-9%	?
Nc1c(C(=O)N/N=C/c2cccnc2)oc2nc(-c3ccccc3)cc(-c3ccco3)c12	7%	-2%	318*	-23%	0%	-29%
